Test results published in PubChem BioAssay AID1159580 (chemical genetic matrix, 2015).
Out of some 5,500 compounds screened, about 2,000 (36%) were called active. Not shown: some 18% with an inconclusive outcome. Rule as the data show it: active = normalized growth mostly below about 0.91 (no sharp cut-off); inconclusive = no clear call, values can overlap the other calls; inactive = mostly above about 0.92. The list shows a part of the results.

Assay: chemical genetic growth profiling, strain panel (AID 1159580);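 also: tested at 20 µM; growth read once vehicle control cultures reached saturation at 30 °C; 1 = growth at the plate median or of vehicle wells; lower values mean less growth of the strain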
Details: growth OD

Measured: normalized growth

Oc1cc(O)c2c(c1)O[C@H](c1cc(O)c(O)c(O)c1)[C@H](O)C2
inactive: S. cerevisiae deletion strains, locus YJR043C, strain POL32, active compounds read low 1.05 | S. cerevisiae deletion strains, locus YJR066W, strain TOR1, active compounds read low 0.918 | S. cerevisiae deletion strains, locus YKL009W, strain mrt4, active compounds read low 0.976 | S. cerevisiae deletion strains, locus YKL068W, active compounds read low 1 | S. cerevisiae deletion strains, locus YKL085W, strain MDH1 (second series), active compounds read low 1 | S. cerevisiae deletion strains, locus YKL085W, strain MDH1, active compounds read low 1 | S. cerevisiae deletion strains, locus YKL160W, strain elf1, active compounds read low 1.01 | S. cerevisiae deletion strains, locus YKR001C, strain vps1, active compounds read low 0.973 | S. cerevisiae deletion strains, locus YKR026C, strain gcn3, active compounds read low 1.02 | S. cerevisiae deletion strains, locus YKR091W, strain srl3, active compounds read low 1.02 | S. cerevisiae deletion strains, locus YLL001W, strain dnm1, active compounds read low 1.03 | S. cerevisiae deletion strains, locus YLL026W, active compounds read low 1.02 | S. cerevisiae deletion strains, locus YLL041C, strain sdh2, active compounds read low 1.02 | S. cerevisiae deletion strains, locus YLR027C, strain aat2, active compounds read low 1 | S. cerevisiae deletion strains, locus YLR039C, strain RIC1, active compounds read low 1.05 | S. cerevisiae deletion strains, locus YLR058C, strain SHM2, active compounds read low 0.98 | S. cerevisiae deletion strains, locus YLR102C, strain apc9, active compounds read low 0.976 | S. cerevisiae deletion strains, locus YLR113W, strain HOG1, active compounds read low 0.977 | S. cerevisiae deletion strains, locus YLR221C, strain rsa3, active compounds read low 1.01 | S. cerevisiae deletion strains, locus YLR258W, strain gsy2, active compounds read low 1.01 | S. cerevisiae deletion strains, locus YLR262C, strain YPT6 (second series), active compounds read low 1.03 | S. cerevisiae deletion strains, locus YLR262C, strain YPT6, active compounds read low 1.06 | S. cerevisiae deletion strains, locus YLR268W, strain sec22, active compounds read low 0.98 | S. cerevisiae deletion strains, locus YLR320W, strain mms22, active compounds read low 1.04 | S. cerevisiae deletion strains, locus YLR330W, strain CHS5, active compounds read low 1.01 | S. cerevisiae deletion strains, locus YLR342W, strain FKS1 (second series), active compounds read low 0.996 | S. cerevisiae deletion strains, locus YLR342W, strain FKS1, active compounds read low 1.01 | S. cerevisiae deletion strains, locus YLR357W, strain rsc2, active compounds read low 0.986 | S. cerevisiae deletion strains, locus YLR370C, strain arc18, active compounds read low 1.01 | S. cerevisiae deletion strains, locus YLR371W, strain rom2, active compounds read low 0.981 | S. cerevisiae deletion strains, locus YLR384C, strain iki3, active compounds read low 1.03 | S. cerevisiae deletion strains, locus YLR418C, strain cdc73, active compounds read low 1.01 | S. cerevisiae deletion strains, locus YML016C, strain PPZ1, active compounds read low 0.981 | S. cerevisiae deletion strains, locus YML032C, strain rad52, active compounds read low 1.03 | S. cerevisiae deletion strains, locus YML120C, strain ndi1, active compounds read low 1.04 | S. cerevisiae deletion strains, locus YML124C, strain tub3, active compounds read low 0.999 | S. cerevisiae deletion strains, locus YMR058W, strain fet3, active compounds read low 0.945 | S. cerevisiae deletion strains, locus YMR078C, strain ctf18, active compounds read low 1 | S. cerevisiae deletion strains, locus YMR125W, strain sto1, active compounds read low 1.02 | S. cerevisiae deletion strains, locus YMR129W, active compounds read low 1.02 | S. cerevisiae deletion strains, locus YMR205C, strain PFK2, active compounds read low 1.06 | S. cerevisiae deletion strains, locus YMR223W, strain ubp8, active compounds read low 0.991 | S. cerevisiae deletion strains, locus YMR231W, strain pep5, active compounds read low 0.987 | S. cerevisiae deletion strains, locus YMR307W, strain GAS1, active compounds read low 1.07 | S. cerevisiae deletion strains, locus YNL067W, strain RPL9B, active compounds read low 0.984 | S. cerevisiae deletion strains, locus YNL071W, strain lat1, active compounds read low 1.03 | S. cerevisiae deletion strains, locus YNL153C, strain GIM3, active compounds read low 0.957 | S. cerevisiae deletion strains, locus YNL183C, strain NPR1, active compounds read low 0.951 | S. cerevisiae deletion strains, locus YNL209W, strain ssb2, active compounds read low 1 | S. cerevisiae deletion strains, locus YNL233W, strain BNI4, active compounds read low 0.987 | S. cerevisiae deletion strains, locus YNL248C, strain rpa49, active compounds read low 1.03 | S. cerevisiae deletion strains, locus YNL250W, strain rad50, active compounds read low 0.986 | S. cerevisiae deletion strains, locus YNL271C, strain bni1, active compounds read low 0.988 | S. cerevisiae deletion strains, locus YNL298W, strain CLA4, active compounds read low 0.969 | S. cerevisiae deletion strains, locus YNL307C, strain MCK1, active compounds read low 0.981 | S. cerevisiae deletion strains, locus YNL322C, strain KRE1 (second series), active compounds read low 1.02 | S. cerevisiae deletion strains, locus YNR049C, strain mso1, active compounds read low 1.02 | S. cerevisiae deletion strains, locus YNR052C, strain pop2, active compounds read low 0.994 | S. cerevisiae deletion strains, locus YOL012C, strain htz1 1.18 | S. cerevisiae deletion strains, locus YOL147C, strain pex11, active compounds read low 0.988 | S. cerevisiae deletion strains, locus YOR001W, strain rrp6, active compounds read low 1.03 | S. cerevisiae deletion strains, locus YOR061W, strain CKA2, active compounds read low 0.99 | S. cerevisiae deletion strains, locus YOR069W, strain VPS5, active compounds read low 0.99 | S. cerevisiae deletion strains, locus YOR070C, strain gyp1, active compounds read low 1 | S. cerevisiae deletion strains, locus YOR080W, strain dia2, active compounds read low 1.02 | S. cerevisiae deletion strains, locus YOR083W, strain WHI5, active compounds read low 1.01 | S. cerevisiae deletion strains, locus YOR106W, strain vam3, active compounds read low 0.999 | S. cerevisiae deletion strains, locus YOR136W, strain idh2, active compounds read low 0.976 | S. cerevisiae deletion strains, locus YOR144C, strain elg1, active compounds read low 1 | S. cerevisiae deletion strains, locus YOR184W, strain ser1, active compounds read low 1.02 | S. cerevisiae deletion strains, locus YOR231W, strain MKK1, active compounds read low 0.983 | S. cerevisiae deletion strains, locus YOR265W, strain rbl2, active compounds read low 1.02 | S. cerevisiae deletion strains, locus YOR270C, strain vph1, active compounds read low 1.1 | S. cerevisiae deletion strains, locus YOR290C, strain snf2, active compounds read low 1.02 | S. cerevisiae deletion strains, locus YOR316C, strain cot1, active compounds read low 0.98 | S. cerevisiae deletion strains, locus YPL051W, strain arl3, active compounds read low 1 | S. cerevisiae deletion strains, locus YPL055C, strain LGE1, active compounds read low 1.01 | S. cerevisiae deletion strains, locus YPL078C, strain atp4, active compounds read low 1.05 | S. cerevisiae deletion strains, locus YPL106C, strain sse1, active compounds read low 0.99 | S. cerevisiae deletion strains, locus YPL240C, strain hsp82, active compounds read low 1.02 | S. cerevisiae deletion strains, locus YPL256C, strain CLN2, active compounds read low 0.983 | S. cerevisiae deletion strains, locus YPR119W, strain clb2, active compounds read low 0.992 | S. cerevisiae deletion strains, locus YPR141C, strain kar3, active compounds read low 0.978 | S. cerevisiae deletion strains, locus YPR163C, strain tif3, active compounds read low 0.988 | S. cerevisiae deletion strains, locus YPR167C, strain met16, active compounds read low 1 | S. cerevisiae deletion strains, strain wtn01, active compounds read low 0.975 | S. cerevisiae strains, strain wild type, active compounds read low 1
